# Source: PubChem BioAssay AID588689 (Southern Research Specialized Biocontainment Screening …, 2011)
# The campaign covered roughly 340,000 compounds. About 1,000 (0.29%) were called active. No stated cut-off is given here; in the data, inconclusive means inhibition above about 29% without an active follow-up result; inactive means below that. The list is a sample of the results. Entries with a potency or affinity are not part of this list.
# Target: Genome polyprotein (Dengue virus type 2 (strain 16681-PDK53)) (UniProt P29991)
# Assay: flavivirus cap methylation enzyme inhibition – biochemical, confirmation dose response, primary screen (AID 588689)
# Conditions: Dengue-2 NS5 methyltransferase capping enzyme assay, at 25 µM, stronger effect = higher value
# [1] = measured here: pilot screen replicate inhibition
# Sequence of Genome polyprotein (Dengue virus type 2 (strain 16681-PDK53)) (P29991 whole entry, looked up): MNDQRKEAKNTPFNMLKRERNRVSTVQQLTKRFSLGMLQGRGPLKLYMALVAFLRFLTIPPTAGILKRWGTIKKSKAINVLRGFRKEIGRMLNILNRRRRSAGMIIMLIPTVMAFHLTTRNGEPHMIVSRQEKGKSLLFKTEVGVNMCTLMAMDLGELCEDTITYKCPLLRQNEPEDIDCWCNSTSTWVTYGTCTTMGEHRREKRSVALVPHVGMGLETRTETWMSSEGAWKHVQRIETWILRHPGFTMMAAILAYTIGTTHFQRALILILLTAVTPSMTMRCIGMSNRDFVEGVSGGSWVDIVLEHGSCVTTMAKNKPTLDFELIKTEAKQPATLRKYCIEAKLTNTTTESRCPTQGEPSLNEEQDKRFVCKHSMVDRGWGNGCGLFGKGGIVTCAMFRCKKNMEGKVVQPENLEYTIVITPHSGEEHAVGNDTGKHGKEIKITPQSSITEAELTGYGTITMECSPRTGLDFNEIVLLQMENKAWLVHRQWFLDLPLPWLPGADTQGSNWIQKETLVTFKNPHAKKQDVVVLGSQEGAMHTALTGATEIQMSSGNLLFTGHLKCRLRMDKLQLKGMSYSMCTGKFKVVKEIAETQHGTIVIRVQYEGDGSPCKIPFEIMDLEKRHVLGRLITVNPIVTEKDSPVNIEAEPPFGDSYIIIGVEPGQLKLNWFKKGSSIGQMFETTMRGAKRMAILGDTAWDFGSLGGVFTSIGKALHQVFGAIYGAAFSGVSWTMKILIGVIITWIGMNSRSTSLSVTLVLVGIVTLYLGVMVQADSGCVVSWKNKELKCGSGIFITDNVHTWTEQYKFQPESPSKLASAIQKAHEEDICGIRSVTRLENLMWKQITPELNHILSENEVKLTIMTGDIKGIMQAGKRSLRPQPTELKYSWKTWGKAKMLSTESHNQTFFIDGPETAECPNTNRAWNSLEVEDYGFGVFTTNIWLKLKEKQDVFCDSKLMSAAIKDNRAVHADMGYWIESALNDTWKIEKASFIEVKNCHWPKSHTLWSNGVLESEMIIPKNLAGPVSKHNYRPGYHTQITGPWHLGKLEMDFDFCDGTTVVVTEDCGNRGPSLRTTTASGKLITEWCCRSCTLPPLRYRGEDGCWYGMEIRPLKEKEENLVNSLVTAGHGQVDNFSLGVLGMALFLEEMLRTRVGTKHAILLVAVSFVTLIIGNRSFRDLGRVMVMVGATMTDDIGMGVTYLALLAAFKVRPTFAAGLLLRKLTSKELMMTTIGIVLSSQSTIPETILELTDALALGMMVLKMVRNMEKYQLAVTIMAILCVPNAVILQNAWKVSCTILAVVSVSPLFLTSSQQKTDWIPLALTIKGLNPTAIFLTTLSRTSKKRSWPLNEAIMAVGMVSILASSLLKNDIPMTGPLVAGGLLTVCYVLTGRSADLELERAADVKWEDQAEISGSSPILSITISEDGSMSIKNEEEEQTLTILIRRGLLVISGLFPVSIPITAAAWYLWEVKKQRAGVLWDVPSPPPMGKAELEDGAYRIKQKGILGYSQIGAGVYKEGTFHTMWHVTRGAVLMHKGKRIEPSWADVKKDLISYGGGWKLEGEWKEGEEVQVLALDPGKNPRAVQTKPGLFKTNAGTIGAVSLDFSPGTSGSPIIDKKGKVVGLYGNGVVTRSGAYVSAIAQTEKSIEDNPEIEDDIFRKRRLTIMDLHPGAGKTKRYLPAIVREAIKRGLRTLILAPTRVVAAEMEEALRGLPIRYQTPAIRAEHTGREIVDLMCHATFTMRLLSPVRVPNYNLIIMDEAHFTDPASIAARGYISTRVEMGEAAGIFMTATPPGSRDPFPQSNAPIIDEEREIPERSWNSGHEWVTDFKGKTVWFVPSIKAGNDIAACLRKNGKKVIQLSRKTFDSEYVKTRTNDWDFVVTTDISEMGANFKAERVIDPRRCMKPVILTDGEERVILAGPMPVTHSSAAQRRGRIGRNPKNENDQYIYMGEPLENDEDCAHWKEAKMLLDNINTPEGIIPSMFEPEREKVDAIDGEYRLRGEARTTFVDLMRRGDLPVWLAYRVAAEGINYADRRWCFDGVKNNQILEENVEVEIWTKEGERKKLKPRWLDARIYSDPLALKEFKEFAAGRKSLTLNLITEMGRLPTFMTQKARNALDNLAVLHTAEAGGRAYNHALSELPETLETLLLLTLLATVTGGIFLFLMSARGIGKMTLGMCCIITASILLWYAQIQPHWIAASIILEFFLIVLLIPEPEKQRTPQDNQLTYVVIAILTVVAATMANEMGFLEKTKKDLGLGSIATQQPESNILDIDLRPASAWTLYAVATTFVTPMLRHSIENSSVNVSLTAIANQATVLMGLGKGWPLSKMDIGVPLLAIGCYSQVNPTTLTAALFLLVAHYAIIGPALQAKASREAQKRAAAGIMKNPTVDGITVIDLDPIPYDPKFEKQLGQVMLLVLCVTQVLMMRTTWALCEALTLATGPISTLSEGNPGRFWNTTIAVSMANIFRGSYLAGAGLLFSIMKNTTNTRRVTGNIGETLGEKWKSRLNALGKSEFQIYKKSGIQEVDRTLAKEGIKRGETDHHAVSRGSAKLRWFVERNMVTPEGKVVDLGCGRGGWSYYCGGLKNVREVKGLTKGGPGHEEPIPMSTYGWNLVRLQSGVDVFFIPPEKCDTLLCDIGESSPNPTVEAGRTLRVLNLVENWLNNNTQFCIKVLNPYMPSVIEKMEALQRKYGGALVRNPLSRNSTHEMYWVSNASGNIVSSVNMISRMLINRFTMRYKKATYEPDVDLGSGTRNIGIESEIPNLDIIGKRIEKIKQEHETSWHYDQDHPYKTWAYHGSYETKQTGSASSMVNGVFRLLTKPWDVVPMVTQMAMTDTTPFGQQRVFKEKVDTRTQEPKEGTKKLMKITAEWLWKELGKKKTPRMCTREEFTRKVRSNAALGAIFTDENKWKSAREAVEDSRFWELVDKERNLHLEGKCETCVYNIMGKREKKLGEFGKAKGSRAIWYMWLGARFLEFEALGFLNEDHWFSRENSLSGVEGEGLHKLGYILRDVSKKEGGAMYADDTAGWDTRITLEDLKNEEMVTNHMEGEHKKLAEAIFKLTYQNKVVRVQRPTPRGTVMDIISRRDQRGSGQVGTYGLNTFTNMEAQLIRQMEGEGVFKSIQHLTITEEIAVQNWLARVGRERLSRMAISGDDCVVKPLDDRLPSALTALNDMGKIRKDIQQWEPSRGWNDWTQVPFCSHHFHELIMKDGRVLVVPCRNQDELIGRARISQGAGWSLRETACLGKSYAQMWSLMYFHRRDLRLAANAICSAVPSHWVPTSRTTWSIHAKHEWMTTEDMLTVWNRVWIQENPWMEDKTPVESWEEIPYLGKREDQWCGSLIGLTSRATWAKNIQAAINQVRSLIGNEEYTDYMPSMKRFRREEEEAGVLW
SMILES,inhibition,inhibition [1] [%]
Cc1occc1C(=O)NNC(=O)COc1ccc(Br)cc1Br,-1.83% (inactive),
CCNC(=O)C1CCCN(c2nc(C)cc(C)n2)C1 (centres undefined),3.17% (inactive),
Cc1nn(C(=O)c2ccc3c(c2)OCO3)c(N)c1-c1ccccc1,-2.78% (inactive),
CCc1ccc(/C=C2\SC(=S)N(CCCC(=O)Nc3nccs3)C2=O)cc1,5.18% (inactive),
COc1ccc(C(=O)Cn2c(C(C)=O)nc3ccccc32)cc1,-4.63% (inactive),
COc1ccc(N2CCN(C(=O)CC3NC4CCCCC4NC3=O)CC2)cc1 (centres undefined),4.8% (inactive),-0.61
CCC(Oc1ccccc1)C(=O)N1CCN(S(=O)(=O)c2ccccc2)CC1 (centres undefined),-3.63% (inactive),
Cc1cccc(C)c1N(CC(=O)NCc1ccco1)C(=O)CNS(=O)(=O)c1ccc(F)cc1,-7.48% (inactive),
CC1(C)C(=O)C2(CCCCC2)C(=O)OC1c1ccc(O)cc1 (centres undefined),5.67% (inactive),
Cc1cc(=O)oc2c(CN3CCN(CCO)CC3)c(O)ccc12,-1.72% (inactive),
O=[N+]([O-])c1ccc(N2CCN(CCOCCO)CC2)c([N+](=O)[O-])c1,-3.06% (inactive),
O=S(=O)(c1ccc(Br)cc1Cl)N1CCN(CCO)CC1,0.74% (inactive),
OCCOCCN1CCN(C(=S)Nc2ccccc2)CC1,-12.4% (inactive),
Cc1noc(C)c1C(=O)OCC(=O)N1CCc2ccccc21,-4.42% (inactive),
CN(C(=O)c1ccc(NC(=O)Cc2ccc(NC(=O)C3CCCN(C(=O)C4CCC4)C3)cc2)cc1)C1CC1 (centres undefined),-5.79% (inactive),
Cc1ccc(NC(=O)CSc2nncs2)cc1Cl,-5.19% (inactive),
O=C(c1ccc(F)cc1F)N1CCCc2ccccc21,-15% (inactive),
Cc1noc(NS(=O)(=O)c2ccc(NC(=O)c3cccc(S(=O)(=O)Nc4ccccc4F)c3)cc2)c1C,-5.34% (inactive),
Cc1noc(NS(=O)(=O)c2ccc(NC(=O)c3cc(F)c(F)c(F)c3F)cc2)c1C,8.65% (inactive),
Cc1ccccc1C(=O)Nc1ccc(S(=O)(=O)Nc2onc(C)c2C)cc1,-6.85% (inactive),
Cc1noc(NS(=O)(=O)c2ccc(NC(=O)c3ccc(F)cc3)cc2)c1C,11.3% (inactive),
CC(=O)C1=C(O)C(=O)N(Cc2ccccc2)C1c1ccc(N(C)C)cc1 (centres undefined),-5.27% (inactive),-5.49
CC(C1CC1)N(Cc1ccccc1)C(=O)NC(=O)c1cccc(F)c1 (centres undefined),-0.76% (inactive),
O=C(CN1C(=O)C2CC=CCC2C1=O)Nc1cc(C(F)(F)F)ccc1N1CCCC1 (centres undefined),4.32% (inactive),
CC1(C)CC[C@]2(C(=O)O[C@@H]3O[C@H](CO)[C@@H](O)[C@H](O)[C@H]3O)CC[C@]3(C)C(=CCC4[C@@]5(C)CC[C@H](O[C@@H]6O[C@H](C(=O)O)[C@@H](O[C@H]7OC[C@@H](O)[C@@H](O)[C@@H]7O)[C@H](O)[C@H]6O)C(C)(C)C5CC[C@]43C)[C@@H]2C1 (some centres undefined),-9.97% (inactive),
CC1(C)CC[C@]2(C(=O)O[C@@H]3OC(CO)[C@@H](O)[C@H](O)[C@H]3O)CC[C@]3(C)C(=CCC4[C@@]5(C)CC[C@H](O[C@@H]6OC(C(=O)O)[C@@H](O)[C@H](O)[C@H]6O)C(C)(C)C5CC[C@]43C)[C@@H]2C1 (some centres undefined),20.2% (inactive),2.42
